Compound activity as filed in PubChem.
Hits are enriched below; roughly 1.2% of the tested compounds scored in any of these assays.
BRCT PPI green: qHTS Assay for Inhibitors of BRCT-Phosphoprotein Interaction (Green Fluorophore). BRCA1 BRCT-phosphopeptide binding, green fluorescence polarization. Potency, µM (doses to about 76.9 µM), for the others: at the top dose activity change, negative = inhibition, usual class: inhibitors. actives 0.05% (n = 75,000);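 further: potency means the concentration at half of the fitted maximal effect; plate controls were peptide without protein for full effect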
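Compounds were incubated for 12 min at room temperature with a complex of 100 nM fluorescein-tagged pBACH1 decapeptide and 250 nM His-tagged BRCT protein. Buffer was phosphate pH 7.3 with EDTA, DTT and Tween 20. Disruption of binding lowers the polarization signal.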
ERK AVP block: qHTS Assay for Inhibitors of the ERK Signaling Pathway using a Homogeneous Screening Assay; HEK293-V1b, vasopressin-stimulated pERK AlphaScreen; Potency, µM (highest dose often 57.5 µM), without a hit: at the top dose activity, negative = inhibition, actives largely listed as inhibitors; actives 0.99% (n = 72,000); further: potency means the concentration at half of the fitted maximal effect; on the % scale 0 is the no-effect control and ±100 the full control effect; nearly all actives have a fitted effect of over 55% in size
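qHTS, compounds titrated on V1b-expressing HEK293 cells. Preincubation 30 min at 37C, vasopressin 25 nM for 5 min, lysis 10 min, bead incubation 5 hr at room temperature.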
BRCT inh red: qHTS Assay for Inhibitors of BRCT-Phosphoprotein Interaction (Red Fluorophore) | Breast cancer type 1 susceptibility protein (Homo sapiens), P38398 | BRCT-phosphopeptide binding, red fluorescence polarization | Potency, µM (top dose mostly 76.9 µM), without a hit: at the highest dose activity change, negative = inhibition, most hits filed as inhibitors | actives 0.03% (n = 75,000) | AID 892, 2007; further: on the % scale 0 is the no-effect control and ±100 the full control effect
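Rhodamine-labelled pBACH1 10-mer (100 nM) bound to BRCT domain (100 nM) at pH 7.3; compounds incubated 12 min room temperature, polarization read. Free peptide defines full inhibition; unlabelled decapeptide titrated as control.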
DNA Pol III inh: qHTS Assay for Inhibitors of DNA Polymerase III Holoenzyme System; reconstituted DNA polymerase III holoenzyme replication, biochemical; Potency, µM (highest dose often 57.1 µM), without a hit: top-dose activity change, negative = inhibition; actives 0.25% (n = 71,000); AID 603, 2007; further: potency means the concentration at half of the fitted maximal effect; on the % scale 0 is the no-effect control and ±100 the full control effect
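Reconstituted *E. coli* holoenzyme (0.35 nM Pol III, 1 nM beta, 154 nM SSB, 2 nM primase) was preincubated with compound for 15 min at RT. Synthesis on 1.4 nM ssM13Gori ran 35 min, then was stopped with PicoGreen/EDTA and read as dsDNA fluorescence.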
TsaE inh: qHTS Assay for Inhibitors of YjeE. tRNA threonylcarbamoyladenosine biosynthesis protein TsaE (Escherichia coli (strain …. purified YjeE enzyme, qHTS inhibition assay. Potency, µM. actives 0.05% (n = 71,000). AID 605, 2007
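Purified YjeE (10 uM) with BODIPY Texas Red-labeled ADP probe (2 uM); compounds pin-transferred, 15 min at room temperature. Binding inhibition read as decreased fluorescence polarization; ADP titration as control.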
Starred values were filed as active, the others as inactive; i = inactive; ? = inconclusive; / = no result given; [ ] = remark or other dose. The call rests on the fitted dose curve; in most records, active means well fitted curve in the direction sought with a large enough effect; inconclusive means small, poorly fitted or top-dose-only effect, or another doubt; inactive means no such curve, though single readings can be large; an effect the other way counts as inactive or inconclusive.

SMILES	BRCT PPI green	ERK AVP block	BRCT inh red	DNA Pol III inh	TsaE inh
O=C(O)C[C@H](NC(=O)CP(=O)(O)O)C(=O)O.[NH-][C@@H]1CCCC[C@@H]1[NH-].[Pt]	1.1%[15.4 µM]	5.2%[11.5 µM]	-0.5%[15.4 µM]	1.8%[11.4 µM]	i
COc1ccc(OC)c(NC(=O)c2cc(-c3cc(Cl)ccc3O)n[nH]2)c1	-2.4%	25.1µM*	-1.5%	-7.4%	i
COc1ccccc1N1CCN(S(=O)(=O)c2ccccc2)CC1	-1.8%	-1.5%	-2.8%	2.6%	i
C/C(=C\CNc1ncnc2c1ncn2[C@@H]1O[C@@H](CO)[C@@H](O)[C@H]1O)CO	/	/	/	2.0%	i
COc1cc2c(cc1OC)-c1cc(N3CCCc4ccccc43)nc(=O)n1CC2	2.9%	20µM*	2.9%	-16.4%	i
O=C(NC1CCCC1)c1ccc2nc(-c3ccco3)c(-c3ccco3)nc2c1	-2.5%	?	-3.4%	-21.9%	i
Cc1cc(-n2c(C)cc(C(=O)CSc3ncnc4ccccc34)c2C)no1	3.5%	20µM*	-1.0%	4.4%	i
C=CCn1c(C)cc(C(=O)CSc2nc3ccccc3c(=O)[nH]2)c1C	-0.1%	20µM*	-0.3%	-3.9%	i
COc1ccc(-c2coc3ccc(O[C@@H]4O[C@@H](COC(C)=O)[C@@H](OC(C)=O)[C@@H](OC(C)=O)[C@H]4OC(C)=O)cc3c2=O)cc1	/	/	/	0.8%	i
COc1ccccc1OCC(=O)N1CCN(c2ccccc2OC)CC1	-1.7%	/	-0.1%	/	/
COc1ccc(NC(=O)Nc2ccc3c(c2)N(C)C(=O)CS3)cc1OC	-2.3%	25.1µM*	-2.9%	-4.8%	i
O=C(c1ccc(Cc2nc3ccccc3[nH]2)cc1)N1CCCCC1	0.5%	/	-2.7%	/	/
CCOC(=O)C1CCN(C(=O)Nc2ccc3c(c2)nc(C)n3C)CC1	-5.7%	-3.8%	-0.8%	-6.7%	i
CC(=O)O[C@H]1CC[C@@]2(C)[C@@H](CC[C@H]3[C@H]2CC(=O)[C@@]2(C)[C@@H]3C[C@H]3CC(C)=CC(=O)[C@H]32)C1	-0.5%[15.4 µM]	23.4%[11.5 µM]	0.2%[15.4 µM]	-7.5%[11.4 µM]	i
Nc1ccccc1C#Cc1ccccc1	-4.2%	6.8%	0.1%	-1.5%	i
COc1cccc(Nc2ncc3nc(C)c(=O)n(CCC#N)c3n2)c1	-1.1%	?	1.0%	-4.2%	i
C[C@H]1[C@H](C)CC[C@@]2(C(=O)O)CC[C@]3(C)C(=CC[C@H]4[C@@]5(C)C[C@@H](O)[C@H](O)[C@@](C)(CO)[C@@H]5CC[C@@]43C)[C@@H]12	/	/	/	-5.9%	i
OCC1OC(/C=C\c2ccccc2)C=CC1Oc1ccc2c(c1)OCO2 (configuration not stated)	1.7%[15.4 µM]	6.2%[11.5 µM]	0.3%[15.4 µM]	/	/
COC1=CC(=O)C[C@@H](C)[C@@]12Oc1c(Cl)c(OC)cc(OC)c1C2=O	/	/	/	-2.6%	i
N#Cc1c(/N=C/c2cccs2)sc2c1CCCCC2	-2.8%	15.8µM*	0.0%	6.9%	i
CN1CCN(c2cc3c(c4c2[nH]c2ccccc24)C(=O)CC(C)(C)C3)CC1	-1.8%	31.6µM*	1.0%	-11.3%	i
COc1ccc(CCNc2nc(C)nc3c2oc2ccccc23)cc1OC	0.9%	12.6µM*	0.7%	-5.8%	i
CCCCC(=O)Nc1ccc(N2CCN(C(=O)CC)CC2)cc1	-2.9%	25.1µM*	-1.8%	-6.0%	i
CCCCS(=O)(=O)/C=C\C=C/S(=O)(=O)CCCC	-0.7%	3.16µM*	1.2%	-6.5%	i
Cn1c(=O)n(CCc2ccccc2)c(=O)c2c1nc1n2CCCN1CCc1ccccc1	-1.0%	12.6µM*	-0.7%	1.4%	i
